Rab9 prom act – Rab9 promoter activation; Potency, µM (series often up to 9.22 µM), usual class: activators; 320,000 compounds, 2.8% hits; Huh7 Rab9 promoter-luciferase reporter, luminescence, 24 h; also: nearly all actives have a fitted effect of over 60% in size
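Stable Rab9-luc Huh7, 1500 cells/well, 2 h settle; cmpd in DMSO, 24 h, 37 °C/5% CO2; luciferase reagent 10 min RT; luminescence.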
ELG1 genotox – inducers of genotoxicity in HEK293T ELG1-luciferase cells. HEK293T ELG1-luciferase reporter, luminescence, 16 h. 330,000 compounds, 1.3% hits. AID 504466. Potency, µM (top dose mostly 46 µM), most hits filed as activators; also: nearly all actives have a fitted effect of over 60% in size
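Genotoxic stress is detected as increased luminescence from luciferase-tagged ELG1 in HEK293T cells, measured with ONE-Glo after a 16 hr treatment at 37 °C.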
FLuc counter – counter-screen for miR-21 project: firefly luciferase inhibitors or activators; P08659; purified FLuc, Km substrates, luminescence inhibition; Potency, µM (series often up to 57.5 µM), most hits filed as inhibitors; 360,000 compounds, 6.9% hits; AID 588342; also: nearly all actives have a fitted effect of over 55% in size
Target sequence (P08659 whole entry, looked up): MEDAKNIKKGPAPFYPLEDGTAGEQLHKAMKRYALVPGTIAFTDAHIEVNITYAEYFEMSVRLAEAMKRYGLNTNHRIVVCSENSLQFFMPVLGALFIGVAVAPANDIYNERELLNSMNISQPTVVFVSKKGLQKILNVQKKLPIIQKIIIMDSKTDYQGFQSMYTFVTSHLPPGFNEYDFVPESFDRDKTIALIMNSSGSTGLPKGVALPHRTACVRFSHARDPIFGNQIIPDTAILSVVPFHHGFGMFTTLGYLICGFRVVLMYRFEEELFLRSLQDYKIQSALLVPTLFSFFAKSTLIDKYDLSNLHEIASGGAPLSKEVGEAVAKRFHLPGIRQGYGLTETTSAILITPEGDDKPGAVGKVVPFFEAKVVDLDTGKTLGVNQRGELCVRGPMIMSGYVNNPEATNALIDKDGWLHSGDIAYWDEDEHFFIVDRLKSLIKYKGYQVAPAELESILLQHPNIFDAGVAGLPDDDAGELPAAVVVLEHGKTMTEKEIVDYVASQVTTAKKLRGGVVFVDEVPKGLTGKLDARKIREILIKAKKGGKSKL
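Purified P. pyralis luciferase, 10 nM final, with Km-level 10 uM D-luciferin and 10 uM ATP in 50 mM Tris acetate pH 7.5, 10 mM Mg acetate, 0.01% Tween-20, 0.05% BSA; 6-point qHTS titration about 60 µM downward; luminescence read.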
SMN2 splice up – increases expression of the SMN2 splice variant | HEK293 SMN2-luciferase splicing reporter, luminescence, 30-36 h | Potency, µM (doses to about 46.1 µM), most hits filed as activators | 210,000 compounds, 2.8% hits; also: nearly all actives have a fitted effect of over 55% in size
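HEK293 cells carry an SMN2 minigene-luciferase reporter in which exon 7 inclusion puts luciferase in frame. Cells were seeded at 2000 cells/well, attached for 10-12 hours, then exposed to compounds for 30-36 hours at 37C before ONE-Glo luminescence.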
NPC1 prom act – activators of NPC1 promoter. Huh7 NPC1 promoter luciferase reporter, 24 h. 320,000 compounds, 2.4% hits. Potency, µM (doses to about 9.22 µM), most hits filed as activators. AID 485313; also: nearly all actives have a fitted effect of over 60% in size
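Stable NPC1-promoter luciferase Huh7 line; cpd (DMSO) 24 h, 37 °C, 5% CO2; Amplite luciferase reagent 10 min RT; luminescence readout. qHTS format.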
Hits are given with their value; – = inactive; ? = inconclusive; · = no result shown; [ ] = dose if it differs, or a comment. Shown are actives, neighbours in structure and some others; about 7.4% of the full set was active somewhere. Calls follow the shape of the dose curve; as a rule, active = well fitted curve in the direction sought with a large enough effect; inconclusive = small, poorly fitted or top-dose-only effect, or another doubt; inactive = no such curve, though single readings can be large; an effect the other way counts as inactive or inconclusive.

SMILES	Rab9 prom act	ELG1 genotox	FLuc counter	SMN2 splice up	NPC1 prom act
O=C(O)c1cc2c(ccc3ccccc32)o1	–	–	17µM	·	–
Cc1ccc(CNC(=O)Nc2ccccc2)cc1	2.5µM	9.2µM	12µM	16µM	?
Cc1cccc(-c2nc(CN3CCCC(C(=O)N4CCN(c5cc(Cl)ccc5C)CC4)C3)c(C)o2)c1 (stereo not drawn)	·	·	?	–	·
Cc1ccc2nc(N3CCN(C(=O)C4COc5ccccc5O4)CC3)sc2c1 (stereo not drawn)	·	·	8.49µM	·	·
O=C(Nc1c(C(=O)Nc2cccc(F)c2)oc2ccccc12)c1cc2ccccc2o1	·	·	?	–	·
COC(=O)c1ccc(NC(=S)Nc2ccc(O)cc2)cc1	–	–	–	–	–
CCCN1Cc2cccc(C(=O)Nc3ccc(CN4CCCC4)cc3)c2C1=O	–	–	17µM	–	–
Cc1cc(C(F)(F)F)nc(-n2cc(-c3cccc(N)c3)nn2)n1	–	–	–	·	–
O=C(COC(=O)c1ccccc1[N+](=O)[O-])NC(=O)c1ccccc1	–	–	17µM	·	–
O=C(O)c1ccc2c(c1)C(=O)N([C@H](Cc1c[nH]c3ccccc13)C(=O)O)C2=O	–	·	–	·	–
O=S(=O)(c1cccc2nsnc12)N1CCN(c2ccccc2F)CC1	–	–	–	·	–
O=C(N/N=C/c1c(O)ccc2ccccc12)c1[nH]ncc1Br	–	?	6.7µM	–	–
CCCCOc1ccc(-c2cnc3ccccc3n2)cc1	0.45µM	?	0.43µM	1.4µM	0.4µM
O=c1c2ccccc2nnn1CSc1nc2ccccc2[nH]1	2.82µM	?	15.1µM	25.1µM	3.55µM
CCc1ccc2nc(N3CCN(C(=O)C4CC4)CC3)sc2c1	·	·	15.1µM	·	·
Cc1ccc2nc(N/C(=N/S(=O)(=O)c3ccc(F)cc3F)c3ccccc3)sc2c1	–	–	?	·	–
CCOC(=O)Cc1csc(NC(=O)Nc2ccc(OC(F)(F)F)cc2)n1	–	–	2.4µM	·	–
c1ccc(Cc2nc(-c3ccccn3)no2)cc1	2.82µM	?	23.9µM	25.1µM	?
CCCSc1ccc2nc(-c3ccccc3)cn2c1	0.45µM	?	0.085µM	·	0.71µM
O=C(c1cccc(F)c1)N1CCC2(CCCN(c3cccc(-c4ccccc4)c3)C2)CC1	·	·	·	–	·
Fc1ccc(CSc2nncn3c2cc2occc23)c(Cl)c1	·	·	–	·	·
Nc1c(C(=O)Nc2ccc3c(c2)OCCO3)nnn1Cc1cccc(F)c1	3.16µM	?	?	·	3.55µM
CCC1CCCCN1C(=O)Cn1c(=O)n(CCCCCC(=O)NCc2ccc(F)cc2)c(=O)c2sccc21 (stereo not drawn)	·	·	–	–	·
Cc1ccc(NC(=O)CNC(=O)c2ccc3c(c2)OCO3)nc1	–	–	–	·	–
Nc1ccc(-c2nc3cc([N+](=O)[O-])ccc3o2)cc1	1.12µM	–	2.13µM	·	1.41µM
SMILES	Rab9 prom act	ELG1 genotox	FLuc counter	SMN2 splice up	NPC1 prom act
Cc1c(NC(=O)c2ccco2)cccc1-c1nc2cccnc2s1	–	–	23.9µM	–	–
Cc1ccccc1NC(=O)CCNC(=O)Cn1ccc2ccccc2c1=O	·	·	–	–	·
CC(=O)c1cccc2c(O)c(C3=Nc4ccccc4C3=O)[nH]c12	0.63µM	?	3.4µM	0.56µM	2.8µM
COc1ccc(OC)c(C(=O)/C=C/c2cccnc2)c1	–	–	–	·	–
CCOCC(=O)N1CCc2ccccc21	–	–	–	–	–
Cc1ccc2nc(C)c(C(=O)N/N=C/c3ccccc3[N+](=O)[O-])cc2c1	–	–	6.75µM	–	–
COc1cccc(/C=C2\N=C3CCCCCN3C2=O)c1	–	?	13µM	–	–
Cn1cc(Br)c(C(=O)NNC(=O)c2ccc(Cl)cc2)n1	–	?	19µM	?	–
Cc1csc(=Nc2ccccc2)n1C	–	–	–	–	–
COc1ccc(/C=N/Nc2cc(C)nc3ccccc23)cc1	–	?	?	·	–
C/C(=N\NC(=O)COc1ccc(C(C)(C)C)cc1)c1cc2ccccc2o1	3.5µM	–	0.3µM	18µM	2.8µM
CCOc1ccc2nc(NC(=O)CSc3nnc(-c4ccncc4)n3CC3CCCO3)sc2c1 (stereo not drawn)	?	?	2.4µM	–	?
Cc1c(-c2ccccc2)c(=O)oc2c(CN3CCCC3)c(O)ccc12	·	·	–	·	·
O=C(NNC1CC(=O)N(c2ccccc2)C1=O)c1ccc(COc2ccccc2Cl)o1 (stereo not drawn)	–	–	17µM	–	–

Bioassay records (PubChem BioAssay)
